According to PubChem BioAssay AID1159580 (chemical genetic matrix, 2015):
Several values for one entry are separate records, joined by “and”; a condition that tells them apart may be missing. Identical values can stand only once. Hit rate of the full screen: of about 5,500 compounds, about 2,000 (36%) were called active. Inconclusive results (about 18%) are left out. No stated cut-off is given here; in the data, active means normalized growth mostly below about 0.91 (no sharp cut-off); inconclusive means no clear call, values can overlap the other calls; inactive means mostly above about 0.92. The list shows a part of the results.

Assay: chemical genetic growth profiling, strain panel (AID 1159580);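 further: tested at 20 µM; growth read once vehicle control cultures reached saturation at 30 °C; 1 = growth at the plate median or of vehicle wells; lower values mean less growth of the strain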
Conditions: growth OD

Measured: normalized growth

Cc1cc(C(C)(C)C)cc(C)c1CC1=NCCN1
inactive: S. cerevisiae deletion strains, locus YJR075W, strain HOC1, hits give low values 1.02 | S. cerevisiae deletion strains, locus YKL009W, strain mrt4, hits give low values 1.03 | S. cerevisiae deletion strains, locus YKL068W, hits give low values 1 | S. cerevisiae deletion strains, locus YKL085W, strain MDH1 (second series), hits give low values 1.02 | S. cerevisiae deletion strains, locus YKL085W, strain MDH1, hits give low values 1.02 | S. cerevisiae deletion strains, locus YKL160W, strain elf1, hits give low values 1.01 | S. cerevisiae deletion strains, locus YKL190W, strain CNB1, hits give low values 1.02 | S. cerevisiae deletion strains, locus YKR001C, strain vps1, hits give low values 0.99 | S. cerevisiae deletion strains, locus YKR026C, strain gcn3, hits give low values 1.01 | S. cerevisiae deletion strains, locus YKR091W, strain srl3, hits give low values 0.996 | S. cerevisiae deletion strains, locus YLL001W, strain dnm1, hits give low values 1.03 | S. cerevisiae deletion strains, locus YLL026W, hits give low values 0.995 | S. cerevisiae deletion strains, locus YLL041C, strain sdh2, hits give low values 1 | S. cerevisiae deletion strains, locus YLR027C, strain aat2, hits give low values 1.01 | S. cerevisiae deletion strains, locus YLR039C, strain RIC1, hits give low values 0.992 | S. cerevisiae deletion strains, locus YLR058C, strain SHM2, hits give low values 1.02 | S. cerevisiae deletion strains, locus YLR102C, strain apc9, hits give low values 0.996 | S. cerevisiae deletion strains, locus YLR113W, strain HOG1, hits give low values 0.997 | S. cerevisiae deletion strains, locus YLR221C, strain rsa3, hits give low values 0.969 | S. cerevisiae deletion strains, locus YLR258W, strain gsy2, hits give low values 1 | S. cerevisiae deletion strains, locus YLR262C, strain YPT6 (second series), hits give low values 1.03 | S. cerevisiae deletion strains, locus YLR262C, strain YPT6, hits give low values 1.06 | S. cerevisiae deletion strains, locus YLR268W, strain sec22, hits give low values 0.983 | S. cerevisiae deletion strains, locus YLR320W, strain mms22, hits give low values 0.99 | S. cerevisiae deletion strains, locus YLR330W, strain CHS5, hits give low values 1.01 | S. cerevisiae deletion strains, locus YLR342W, strain FKS1 (second series), hits give low values 0.99 | S. cerevisiae deletion strains, locus YLR342W, strain FKS1, hits give low values 1 | S. cerevisiae deletion strains, locus YLR357W, strain rsc2, hits give low values 1 | S. cerevisiae deletion strains, locus YLR370C, strain arc18, hits give low values 1.01 | S. cerevisiae deletion strains, locus YLR371W, strain rom2, hits give low values 1 | S. cerevisiae deletion strains, locus YLR384C, strain iki3, hits give low values 1 | S. cerevisiae deletion strains, locus YLR418C, strain cdc73, hits give low values 0.995 | S. cerevisiae deletion strains, locus YML016C, strain PPZ1, hits give low values 1.01 | S. cerevisiae deletion strains, locus YML032C, strain rad52, hits give low values 0.994 | S. cerevisiae deletion strains, locus YML120C, strain ndi1, hits give low values 1.01 | S. cerevisiae deletion strains, locus YML124C, strain tub3, hits give low values 0.996 | S. cerevisiae deletion strains, locus YMR058W, strain fet3, hits give low values 1.01 | S. cerevisiae deletion strains, locus YMR078C, strain ctf18, hits give low values 0.991 | S. cerevisiae deletion strains, locus YMR125W, strain sto1, hits give low values 0.981 | S. cerevisiae deletion strains, locus YMR129W, hits give low values 1 | S. cerevisiae deletion strains, locus YMR205C, strain PFK2, hits give low values 1.02 | S. cerevisiae deletion strains, locus YMR223W, strain ubp8, hits give low values 1 | S. cerevisiae deletion strains, locus YMR231W, strain pep5, hits give low values 1 | S. cerevisiae deletion strains, locus YMR263W, strain SAP30, hits give low values 1.02 | S. cerevisiae deletion strains, locus YMR307W, strain GAS1, hits give low values 1.02 and 0.994 | S. cerevisiae deletion strains, locus YNL067W, strain RPL9B, hits give low values 1.02 | S. cerevisiae deletion strains, locus YNL071W, strain lat1, hits give low values 0.998 | S. cerevisiae deletion strains, locus YNL128W, strain TEP1, hits give low values 1.03 and 0.994 | S. cerevisiae deletion strains, locus YNL153C, strain GIM3, hits give low values 1 and 0.97 | S. cerevisiae deletion strains, locus YNL175C, strain NOP13, hits give low values 1.02 | S. cerevisiae deletion strains, locus YNL183C, strain NPR1, hits give low values 0.96 | S. cerevisiae deletion strains, locus YNL197C, strain WHI3, hits give low values 1.01 | S. cerevisiae deletion strains, locus YNL209W, strain ssb2, hits give low values 0.998 | S. cerevisiae deletion strains, locus YNL224C, strain SQS1, hits give low values 0.987 | S. cerevisiae deletion strains, locus YNL233W, strain BNI4, hits give low values 1.02 | S. cerevisiae deletion strains, locus YNL248C, strain rpa49, hits give low values 0.948 | S. cerevisiae deletion strains, locus YNL250W, strain rad50, hits give low values 1.01 | S. cerevisiae deletion strains, locus YNL271C, strain bni1, hits give low values 0.986 | S. cerevisiae deletion strains, locus YNL298W, strain CLA4, hits give low values 0.992 | S. cerevisiae deletion strains, locus YNL307C, strain MCK1, hits give low values 1.01 | S. cerevisiae deletion strains, locus YNL322C, strain KRE1 (second series), hits give low values 1.01 | S. cerevisiae deletion strains, locus YNL322C, strain KRE1, hits give low values 1.02 | S. cerevisiae deletion strains, locus YNR049C, strain mso1, hits give low values 0.998 | S. cerevisiae deletion strains, locus YNR052C, strain pop2, hits give low values 0.997 | S. cerevisiae deletion strains, locus YOL006C, strain TOP1, hits give low values 0.984 | S. cerevisiae deletion strains, locus YOL012C, strain htz1 1.06 | S. cerevisiae deletion strains, locus YOL147C, strain pex11, hits give low values 0.998 | S. cerevisiae deletion strains, locus YOR001W, strain rrp6, hits give low values 1.02 | S. cerevisiae deletion strains, locus YOR061W, strain CKA2, hits give low values 1.01 | S. cerevisiae deletion strains, locus YOR069W, strain VPS5, hits give low values 1.02 | S. cerevisiae deletion strains, locus YOR070C, strain gyp1, hits give low values 0.992 | S. cerevisiae deletion strains, locus YOR080W, strain dia2, hits give low values 1.01 | S. cerevisiae deletion strains, locus YOR083W, strain WHI5 (second series), hits give low values 0.992 | S. cerevisiae deletion strains, locus YOR083W, strain WHI5, hits give low values 0.99 | S. cerevisiae deletion strains, locus YOR106W, strain vam3, hits give low values 1.03 | S. cerevisiae deletion strains, locus YOR136W, strain idh2, hits give low values 0.997 | S. cerevisiae deletion strains, locus YOR144C, strain elg1, hits give low values 1 | S. cerevisiae deletion strains, locus YOR184W, strain ser1, hits give low values 1 | S. cerevisiae deletion strains, locus YOR231W, strain MKK1, hits give low values 1 | S. cerevisiae deletion strains, locus YOR265W, strain rbl2, hits give low values 1 | S. cerevisiae deletion strains, locus YOR270C, strain vph1, hits give low values 1 | S. cerevisiae deletion strains, locus YOR290C, strain snf2, hits give low values 0.975 | S. cerevisiae deletion strains, locus YOR316C, strain cot1, hits give low values 0.997 | S. cerevisiae deletion strains, locus YPL051W, strain arl3, hits give low values 1.01 | S. cerevisiae deletion strains, locus YPL055C, strain LGE1, hits give low values 1.04 | S. cerevisiae deletion strains, locus YPL078C, strain atp4, hits give low values 1.03 | S. cerevisiae deletion strains, locus YPL106C, strain sse1, hits give low values 0.996 | S. cerevisiae deletion strains, locus YPL240C, strain hsp82, hits give low values 0.991 | S. cerevisiae deletion strains, locus YPL241C, strain CIN2, hits give low values 1.01 and 1 | S. cerevisiae deletion strains, locus YPL256C, strain CLN2, hits give low values 0.949 | S. cerevisiae deletion strains, locus YPR119W, strain clb2, hits give low values 0.995 | S. cerevisiae deletion strains, locus YPR141C, strain kar3, hits give low values 1.01 | S. cerevisiae deletion strains, locus YPR163C, strain tif3, hits give low values 1 | S. cerevisiae deletion strains, locus YPR167C, strain met16, hits give low values 0.997 | S. cerevisiae deletion strains, strain wtn01, hits give low values 0.994 | S. cerevisiae strains, strain wild type, hits give low values 1.01
